Source: PubChem
In the library only some 1.3% were active in any assay of this set; here they are far more common.
RXFP1 agonist = agonists of human relaxin receptor RXFP1; Potency, µM (series often up to 57.5 µM), most hits filed as activators; HEK293T-RXFP1 cAMP TR-FRET, 30 min; response scale: percent of porcine relaxin response, buffer zero; hit rate 0.3% among 370,000; active means well fitted activation curve with a large enough effect; inconclusive means small, poorly fitted or top-dose-only effect; further: nearly all actives have a fitted effect of over 60% in size
Target sequence (Q9HBX9 whole entry, looked up): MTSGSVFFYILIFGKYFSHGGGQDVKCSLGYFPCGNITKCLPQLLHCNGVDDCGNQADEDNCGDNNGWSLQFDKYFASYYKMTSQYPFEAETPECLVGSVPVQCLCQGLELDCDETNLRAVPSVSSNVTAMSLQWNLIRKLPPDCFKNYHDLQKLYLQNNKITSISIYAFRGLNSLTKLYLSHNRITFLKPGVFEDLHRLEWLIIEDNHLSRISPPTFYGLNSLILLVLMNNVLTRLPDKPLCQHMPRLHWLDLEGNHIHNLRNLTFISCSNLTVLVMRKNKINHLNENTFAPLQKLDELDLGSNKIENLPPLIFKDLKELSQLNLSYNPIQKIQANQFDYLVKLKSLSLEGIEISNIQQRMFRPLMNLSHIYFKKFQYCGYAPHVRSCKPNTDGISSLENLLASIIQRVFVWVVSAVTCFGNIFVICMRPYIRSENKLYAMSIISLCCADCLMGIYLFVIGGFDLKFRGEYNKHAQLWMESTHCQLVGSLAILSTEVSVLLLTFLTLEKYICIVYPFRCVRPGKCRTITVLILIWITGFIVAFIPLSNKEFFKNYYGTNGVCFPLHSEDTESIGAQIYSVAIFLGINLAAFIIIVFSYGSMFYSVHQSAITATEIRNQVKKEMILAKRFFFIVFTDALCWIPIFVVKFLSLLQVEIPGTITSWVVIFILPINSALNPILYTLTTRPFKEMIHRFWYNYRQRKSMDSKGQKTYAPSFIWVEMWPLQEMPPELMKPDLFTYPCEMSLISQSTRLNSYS
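HEK293T cells stably expressing RXFP1 were pretreated with the PDE4 inhibitor Ro 20174, exposed to compounds for 30 min at 37C, lysed, and cAMP was read by TR-FRET. Data normalized to buffer (basal) and 29 nM porcine relaxin (100%).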
gsp antagonist = gsp mutant antagonism; gsp-mutant cells, cAMP HTRF, 30 min; Potency, µM (top dose mostly 76.9 µM), hits mostly inhibitors; hit rate 0.4% among 340,000; AID 624288; calls by dose curve; cell line not stated here;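 further: intracellular cAMP measured with PDE inhibitor Ro 20-1724 present during compound exposure; nearly all actives have a fitted effect of over 65% in size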
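HTRF cAMP measurement after 30 min RT detection following 30 min, 37C compound treatment alongside […] (added as 300 uM solution) in G418-selected cells seeded at 2000/well and grown 16–24 h.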
gsp ag = activates gsp, the McCune-Albright syndrome mutation. AID 624287. gsp mutant cells, cAMP HTRF, 30 min. hit rate 0.13% among 340,000. Potency, µM (doses to about 76.9 µM), hits mostly activators; active means well fitted activation curve with a large enough effect; inconclusive means small, poorly fitted or top-dose-only effect, or another doubt; inactive means no such curve, though single readings can be large or run the other way; cell line not stated here;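 further: phosphodiesterase inhibitor Ro 20-1724 added with compounds to block cAMP breakdown; nearly all actives have a fitted effect of over 60% in size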
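Cells in DMEM/10% FBS with G418 were pretreated with compounds in DMSO plus […] (300 uM stock) for 30 min at 37C. cAMP was measured by HTRF (cAMP-d2 plus anti-cAMP antibody-K) after 30 min at room temperature.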
Akt phos inh = blocks phosphorylation of Akt; Neuro2A IGF-stimulated pAkt S473 HTRF, 20 min; hits give low values; activity change, % for hits at 50 µM; hit rate 0.32% among 360,000; in the data active means activity change below about -80%; inconclusive means mostly about -51% to -80%
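Neuro2A cells (4,500/well, DMEM with 0.5% FBS) were treated with compound at a single 50 µM final concentration, stimulated with 6 nM IGF for 20 min at 37 °C, and lysed. Phospho-Akt Ser473 was read by HTRF as 665/615 ratio ×10^4.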
RXFP1 antagonist = RXFP1 (human) relaxin receptor antagonism. Q9HBX9. HEK293-RXFP1, relaxin-stimulated cAMP HTRF, 30 min; hits give low values. activity change, negative = inhibition, % at 57.5 µM. hit rate 0.59% among 350,000;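 active means activity change of -60% or lower, but not beyond a set lower limit; inconclusive means change between -60% and -40%, or beyond the set limit; inactive means change above -40%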
A number is an active result; . = inactive; ? = inconclusive; / = not tested or not shown; [ ] = remark or other dose.

SMILES	RXFP1 agonist	gsp antagonist	gsp ag	Akt phos inh	RXFP1 antagonist
Cc1ccc(C(=O)COC(=O)C(CC(C)C)NC(=O)C2CCC(C)CC2)cc1 (stereo not given)	.	/	/	/	/
N#C/C(=N\Nc1ccc(S(=O)(=O)N2CCOCC2)cc1)C(N)=S	.	.	.[15.4 µM]	.	.
Cc1ccccc1S(=O)(=O)Cc1ccc(C(=O)NC2CC2)o1	.	28µM	.	/	.
O=C(NCc1ccccn1)C1CC(c2ccc(F)cc2)=NO1 (stereo not given)	.	.	.	-111.5%	.
Cc1cc(C)cc(NC(=O)Cn2nnc(C(=O)Nc3cc(C)cc(C)c3)c2N)c1	.	/	/	/	/
Cc1ccc(C(=O)Oc2ccc(-c3nccc(-c4ccccn4)n3)cc2)cc1	.	.	.	.	.
Cc1ccc2c(c1)/C(=N/O)CCS2	.	.	?	-113%	.
COc1cc(CNC2CCCC2)c(Br)cc1OC1CCCC1	.	.	.[15.4 µM]	.	.
CCCNC(=O)NC(=O)COc1c(F)c(F)cc(F)c1F	.	.	.	-102%	.
Cc1[nH]n(-c2ccccc2)c(=O)c1/C=C1\C=NN=C1c1ccccc1	.	?	.[15.4 µM]	.	-109.9
O=C(CCCN1C(=O)/C(=C/c2cccs2)SC1=S)Nc1cccc(C(=O)O)c1	.	.	.	.	.
Cc1cc(SCC(=O)N/N=C/c2ccc(O)cc2O)nc2ccccc12	.	35µM	?	.	.
Cn1c(=O)cc(SCC(=O)NCCCN2CCN(c3ccccc3F)CC2)c2ccccc21	.	.	?	.	.
COC(=O)c1ccc(OCC2c3cc(OC)c(OC)cc3CCN2C(=O)COc2ccc(Cl)cc2)cc1 (stereo not given)	.	/	/	/	/
O=C(O)CCCCCN1C(=O)/C(=C\c2cn(-c3ccccc3)nc2-c2cccs2)SC1=S	.	35µM	.	.	.
Cc1ccc(-c2nnc(-n3nc(C)cc3C)c3ccccc23)cc1	.	35µM	.	.	.
CC(O)CNc1nc2c(c(=O)n(C)c(=O)n2C)n1CCc1ccccc1 (stereo not given)	.	.	.	-112%	.
Cc1[nH]c(=S)[nH]c(=O)c1Cc1ccccc1	.	.	.	.	-63
COc1ccc(CC(=O)Nc2nnc(SCc3ccccc3)s2)cc1S(=O)(=O)N1CCOCC1	.	.	.	-110%	.
O=C(O)Cc1cccc(-c2cc(CCCCCCc3ccc(O[C@H]4O[C@H](CO)[C@@H](O)[C@H](O)[C@@H]4O)c(-c4cccc(CC(=O)O)c4)c3)ccc2O[C@H]2O[C@H](CO)[C@@H](O)[C@H](O)[C@@H]2O)c1	/	/	/	/	.
CC(C)(C)c1ccc(OCCSc2nc(-c3cccs3)nc3cc(=O)[nH]n23)cc1	.	/	/	/	.
CC(=O)Nc1ccc(NC(=O)c2nc(S(=O)(=O)Cc3ccccc3)ncc2Cl)cc1	.	.	.	/	?
Cc1cccc(OCc2ccc(-c3nc(C#N)c(NCCN(C)C)o3)o2)c1	.	/	/	/	.
CCN1CCN(CC(=O)N2N=C(c3cccs3)CC2c2ccc(OC)c(OC)c2)C(=O)C1=O (stereo not given)	.	.	.[15.4 µM]	.	.
CCCCC(=O)Nc1cc(-c2cn3cccnc3n2)ccc1C	.	/	/	/	.
SMILES	RXFP1 agonist	gsp antagonist	gsp ag	Akt phos inh	RXFP1 antagonist
CCc1cc2c(=O)c(Oc3ccccc3F)c(C)oc2c(CN(C)C)c1O	.	.	?	-104%	.
COc1ccc(NC(=O)C(NS(=O)(=O)c2cccc3nsnc23)c2ccccc2)cc1 (stereo not given)	.	/	/	/	.
CCN(c1cccc(C)c1)S(=O)(=O)c1nnc(NC(=O)C2CCCCC2)s1	.	/	/	/	.
CCOC(=O)c1cc2c(=O)n3ccccc3nc2n(CCCOC)c1=NC(=O)c1c(-c2ccccc2Cl)noc1C	.	/	/	/	/
CCC(C)(C)C1CCc2c(sc(NC(=O)c3ccccc3C(=O)O)c2C#N)C1 (stereo not given)	.	?	.	.	-69
O=C(c1noc2c1CCCCC2)N1CCN(c2cccc(C(F)(F)F)c2)CC1	.	/	/	/	.
COc1ccc(-c2nc3n(n2)C(c2cccnc2)C(C(N)=O)=C(C)N3)cc1 (stereo not given)	.	.	.	.	.
COc1cc2[nH]c(=S)n(CCCN3CCOCC3)c(=O)c2cc1OC	.	.	.	.	-68
CN1CC(=O)NC1=N	/	/	/	/	.
Cc1nc2ccccn2c(=O)c1CCN1CCC(C(=O)c2ccc(F)cc2)CC1	.	.	/	.	.
CC1(C)N([O-])C(c2cccs2)=C[N+]1=O	.	.	.	-124%	.
COc1cc(NC(=O)C(=O)NCCN(C)C)c(OC)cc1Cl	.	.	.	.	-69
Cn1sc(NC(=O)c2cccc(Cl)c2)nc1=O	.	28µM	.	.	.
